From PubChem
This is a sample that favours compounds with a hit; in the whole collection about 2.8% have one here.
CtBP-E1A inh: qHTS Assay for Inhibitors of the CtBP/E1A Interaction. CtBP / adenovirus E1A interaction (AlphaScreen). AlphaScreen GST-E1A/His-CtBP binding, 1536-well; hits give low values. activity change, % (test concentration not listed). 340,000 tested, 0.49% active. AID 651724, 2012; in the data active = activity change below about -65%; inconclusive = mostly about -30% to -63%; note: % is set by controls: 0 for no effect and ±100 for the full control effect
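Steps: dispense buffer (Tris pH 8.0, NaCl 300 mM, TCEP 1 mM, BSA, Tween 20); add 5X protein mix (GST-E1A, His-CtBP, 125 nM each); pin 23 nL compound; 2 h at 37 °C, dark; add 5X beads (50 ug/mL); 1 h; read.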
ATXN viability: Viability Counterscreen for Primary qHTS for Inhibitors of ATXN expression. AID 651635, 2014. S2 cells (HEK-293 line with an ATXN2-luciferase reporter) viability, CellTiter-Fluor protease fluorescence, 24 h. 400,000 tested, 0.49% active. Potency, µM (series often up to 56.7 µM), hits mostly cytotoxic; note: potency is the fitted concentration of half-maximal effect; nearly all actives have a fitted effect of over 40% in size
HepG2 viability: qHTS for Inhibitors of TGF-b: Cytotox Counterscreen | HepG2 CAGA-GFP viability, ATP luminescence, 18 h | 410,000 tested, 0.76% active | Potency, µM (top dose mostly 46.1 µM), for the others: at the top dose activity change, negative = cytotoxicity, usual class: cytotoxic; note: potency is the fitted concentration of half-maximal effect
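HepG2 CAGA-GFP cells (1000/well, DMEM with 1% FBS) received compound, then TGF-beta at 500 pg/mL final, and were incubated 18 hours at 37 degrees C. Viability was read by CellTiter-Glo luminescence. Media-only wells were set as complete cell-killing and DMSO as no toxicity.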
Six1-Eya2 inh: qHTS Assay for Inhibitors of the Six1/Eya2 Interaction | AID 651725, 2012 | activity change, % (no concentration beside the values) | 360,000 tested, 0.56% active | AlphaScreen GST-Six1/His-Eya2 binding, biochemical; hits give low values; in the data active = activity change below about -65%; inconclusive = mostly about -30% to -63%; note: % is set by controls: 0 for no effect and ±100 for the full control effect
Target sequence (O00167 whole entry, looked up): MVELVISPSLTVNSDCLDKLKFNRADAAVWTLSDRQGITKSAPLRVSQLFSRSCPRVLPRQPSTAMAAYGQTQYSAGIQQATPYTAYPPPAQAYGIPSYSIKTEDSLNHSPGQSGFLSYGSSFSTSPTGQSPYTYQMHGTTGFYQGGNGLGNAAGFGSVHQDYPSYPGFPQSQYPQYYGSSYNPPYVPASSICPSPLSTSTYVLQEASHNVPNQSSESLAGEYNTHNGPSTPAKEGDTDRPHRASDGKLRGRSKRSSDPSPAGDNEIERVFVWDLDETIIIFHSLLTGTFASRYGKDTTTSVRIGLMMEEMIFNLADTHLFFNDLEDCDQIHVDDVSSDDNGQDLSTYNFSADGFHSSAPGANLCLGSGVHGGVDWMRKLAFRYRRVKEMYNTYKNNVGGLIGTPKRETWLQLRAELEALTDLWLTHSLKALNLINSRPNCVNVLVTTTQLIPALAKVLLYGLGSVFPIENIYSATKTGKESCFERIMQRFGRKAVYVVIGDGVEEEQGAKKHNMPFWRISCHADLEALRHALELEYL
Target sequence (Q15475 whole entry, looked up): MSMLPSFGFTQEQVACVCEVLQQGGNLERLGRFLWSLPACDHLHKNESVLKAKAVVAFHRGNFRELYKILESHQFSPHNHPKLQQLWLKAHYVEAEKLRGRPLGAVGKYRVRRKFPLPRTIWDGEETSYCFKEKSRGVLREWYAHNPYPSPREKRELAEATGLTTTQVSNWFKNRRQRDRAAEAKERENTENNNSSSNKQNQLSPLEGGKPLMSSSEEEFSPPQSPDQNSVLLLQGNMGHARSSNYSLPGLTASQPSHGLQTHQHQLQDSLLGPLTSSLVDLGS
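Six1/Eya2 binding was read as AlphaScreen signal after compounds were pinned into GST-Six1 plus His-tagged Eya2 (5X stock 250/500 nM) in pH 8.0 Tris/NaCl/TCEP buffer, beads added, then incubated 1 h, 37 C, dark.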
ATXN2 expr inh: Primary qHTS for Inhibitors of ATXN expression. 360,000 tested, 0.72% active. Potency, µM (titrated, usually from 57 µM), inactives show top-dose activity change, negative = inhibition, most hits filed as inhibitors. AID 1745845, 2022. HEK-293 ATXN2-luciferase reporter, luminescence, 24 h; note: potency is the fitted concentration of half-maximal effect; % is set by controls: 0 for no effect and ±100 for the full control effect; nearly all actives have a fitted effect of over 55% in size
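qHTS (up to 57 uM final) was run with 24 h compound exposure of reporter cells at 37 °C. Each well was multiplexed: SteadyGlo luminescence measured ATXN2-luciferase expression after a fluorogenic Gly-Phe-AFC viability readout (25 uM final).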
TGFb inhibitor: qHTS for Inhibitors of TGF-b | HepG2 CAGA-GFP TGF-b/SMAD3 reporter, GFP fluorescence, 18 h; TGF-beta stimulated, 500 pg/mL final | Potency, µM (top dose mostly 46.1 µM), for inactives: at the top dose activity, negative = inhibition, usual class: inhibitors | 410,000 tested, 1.2% active | AID 588855, 2011; note: potency is the fitted concentration of half-maximal effect; % is set by controls: 0 for no effect and ±100 for the full control effect; nearly all actives have a fitted effect of over 65% in size
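Inhibition of TGF-beta-driven CAGA-GFP reporter expression in HEPG2 cells is measured by cellular GFP fluorescence after 18 h stimulation with 500 pg/mL recombinant TGF-beta in 1% FBS medium at 37 degrees C.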
* hit, by the source's call; i = inactive; ? = inconclusive; · = no result given; [ ] = dose if it differs, or a comment. Unless noted, calls come from the whole dose curve; as a rule, active = well fitted curve in the direction sought with a large enough effect; inconclusive = small, poorly fitted or top-dose-only effect, or another doubt; inactive = no such curve, though single readings can be large; an effect the other way counts as inactive or inconclusive.

SMILES | CtBP-E1A inh | ATXN viability | HepG2 viability | Six1-Eya2 inh | ATXN2 expr inh | TGFb inhibitor
CCCCCN1CSC(=S)N(Cc2ccccc2)C1 | 4 | ? | -9% | 2 | -30% | 10µM*
COc1ccc(Cl)cc1NC(=O)CSc1c2c(nc3ccccc13)CCC2 | · | · | -37% | · | · | ?
Cc1cc(C(=O)N/N=C/c2c(CO)cnc(C)c2O)c2ccccc2n1 | -99* | ? | -11% | -92* | ? | 27%
Cc1cc(C(=O)COC(=O)c2cc(O)c3ccccc3c2O)c(C)n1CC1CCCO1 (configuration not stated) | -7 | ? | -30% | -13 | -17% | 14µM*
Nc1c(N2CCOCC2)cc(Cl)c2nonc12 | ? | i | 9% | -4 | 14% | 0%
Cc1ccc(F)c(C2C3C=CCC(c4ccccc4)C3C(=O)N2Cc2ccccc2)c1 (configuration not stated) | · | · | -60% | · | · | 13µM*
Cc1cc(C)c2nc(N(Cc3cccnc3)C(=O)CCS(=O)(=O)c3ccccc3)sc2c1 | · | · | 1% | · | · | ?
Cc1cc(C)cc(N=Cc2ccc([N+](=O)[O-])s2)c1 | ? | ? | -55% | ? | ? | 11µM*
CCOCCCNCc1ccc(OC)cc1 | 0 | i | 0% | 4 | 3% | 3%
O=C(Nc1cccc(C(F)(F)F)c1)C(SCCO)c1ccccc1 (configuration not stated) | 3 | i | -4% | -3 | 4% | -15%
CCn1nc(C)cc1-c1nnc(SCC(=O)Nc2ccccc2)n1CCCOC | -4 | i | -7% | 2 | -18% | 0%
CCOC(=O)c1c(CSc2ccc(CC)cc2)oc2ccc(O)c(CN(C)C)c12 | -14 | · | 22µM* | -2 | 16µM* | ?
Cc1cc(O)c(C)c(C)c1O | · | i | · | · | -2% | ·
CN1/C(=C\C=[N+](C)c2ccccc2)C(C)(C)c2ccccc21 | 3 | 11µM* | -35% | -4 | 7.1µM* | -27%
CCC(=O)N1CCCC(C(=O)NCc2ccc(C(C)C)cc2)CC1 (configuration not stated) | 6 | i | -4% | -3 | 1% | -2%
CCOC(=O)c1sc(NC(=O)c2sccc2C)cc1C | 4 | i | 14µM* | 4 | 90% | 2%
COc1cc(=O)n2c(c1C(=O)N(C)Cc1nccs1)CCN(Cc1cccc(F)c1F)CC2 | · | i | · | · | · | ·
O=C(NCCc1csc(-c2ccc(F)cc2)n1)C(=O)Nc1ccc(Cl)cc1 | · | i | -6% | · | 5% | 23%
Cc1ccc(-c2cn3c(n2)sc2cc(C(=O)NCCCN4CCCCC4)ccc23)cc1 | · | · | 10µM* | · | · | -88%
CS(=O)(=O)N1CCN(Cc2cc3nc(-c4cccc5[nH]ncc45)nc(N4CCOCC4)c3s2)CC1 | · | · | -8%[92.2 µM] | · | ? | -29%[92.2 µM]
CCCN1CCN(c2ncnc3sc(C(=O)Nc4ccc(OC(F)(F)F)cc4)c(C)c23)CC1 | · | · | -112% | · | · | 22µM*
CCCCn1c(=N)n(CCOc2ccc(C)cc2)c2ccccc21 | -7 | ? | -97% | 2 | ? | ?
COc1cc2ccccc2cc1C(=O)N1CCN(c2nc3c(F)cc(F)cc3s2)CC1 | · | i | -22% | · | ? | 7.1µM*
CC[C@@H](CO)NCCN[C@@H](CC)CO | · | i | · | · | 2% | ·
Cc1ccc(NC(=O)C2(c3ccc4c(c3)OC(F)(F)O4)CC2)nc1-c1cccc(C(=O)O)c1 | · | · | · | · | 0.086µM* | ·
SMILES | CtBP-E1A inh | ATXN viability | HepG2 viability | Six1-Eya2 inh | ATXN2 expr inh | TGFb inhibitor
Cc1[nH]c2ccccc2c(=O)c1C(=O)/C=C/c1ccccc1 | -4 | 14µM* | -50% | -1 | 11µM* | ?
O=C(NCC(c1ccco1)S(=O)(=O)c1ccc(Cl)cc1)c1ccc(C(F)(F)F)cc1 (configuration not stated) | · | · | -17% | · | · | 16µM*
CCCCNC(=O)[C@@H]1CC=C[C@@H]2CCN(C3CCCCC3)C(=O)[C@@H]21 | · | · | -36% | · | · | -28%
CCOC(=O)c1cccc(NC(=O)/C=C/c2cccc([N+](=O)[O-])c2)c1 | -1 | i | 1% | -6 | -14% | 2%
CCOc1cccc(-c2nn3c(-c4cc(C)[nH]n4)nnc3s2)c1 | -71* | i | -24% | ? | 6% | -11%
Cc1ccc(C2(CCNCc3ccc(N(C)C)cc3)CCOC(C(C)C)C2)cc1 (configuration not stated) | ? | ? | -57% | ? | ? | ?
Cc1nc(N/N=C/c2ccc(O)cc2)c2cnn(-c3ccccc3)c2n1 | -76* | ? | 16µM* | ? | -14% | -12%
CCOc1ccc(CN2CCOc3ccc(C(O)c4cccnc4)cc3C2)cc1 (configuration not stated) | · | i | · | · | · | ·
Cc1cc(C)n(CCc2nc3c4ccccc4nc(N4CCN(c5ccccc5F)CC4)n3n2)n1 | · | i | 1% | · | 4% | -1%
COc1ccc(CN2C[C@H]3CON(C)[C@H]3C[C@H]2c2ccc(-c3ccccc3)cc2)cc1 | ? | i | -25% | -10 | -13% | 11µM*
Cc1ccc(Cl)cc1N1CCN(C(=O)c2cnn(C)c2C2CCN(C(=O)OC(C)(C)C)CC2)CC1 | · | · | -6% | · | · | ?
CN(C)c1ccc(C(=O)Oc2cc(O/N=[N+](\[O-])N(C)C)c([N+](=O)[O-])cc2[N+](=O)[O-])cc1 | · | · | 3% | · | · | ?
Cc1noc2ncnc(N3CCCC(C(=O)Nc4cccc(C(F)(F)F)c4)C3)c12 (configuration not stated) | · | · | -13% | · | 20µM* | ?
COc1cc(/C=N/OCC(=O)NC23CC4CC(CC(C4)C2)C3)ccc1OCc1ccccc1 | 0 | i | 4% | 3 | 13% | 20µM*
COc1ccc(C)cc1NC(=O)CSc1nc2ccccc2nc1N1CCOCC1 | · | i | -5% | · | 31% | 29%
COc1ccc(CN2CC[C@H]3C=CC[C@@H](C(=O)N4CCN(c5ccccc5)CC4)[C@H]3C2=O)cc1OC | · | · | 9% | · | · | 1%
